Laboratory results reported in PubChem BioAssay (NCATS).
Inconclusive results are not listed. Values without a mark were called inactive. Calls follow the shape of the dose curve; as a rule, active = well fitted inhibition curve with a large enough effect; inconclusive = small, poorly fitted or top-dose-only effect; inactive = flat fitted curve, though single readings scatter.

These compounds were tested against Calcium and integrin-binding protein 1 (Homo sapiens) (UniProt Q99828) (assay: Primary qHTS for Identification of Calcium Integrin Binding Protein 1 (CIB1) Competitor (AID 1508620;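 also: GST tagged CIB1 binding a fluorescein labelled alphaIIb integrin peptide tracer; top concentration of the series differs between compounds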)). Conditions: CIB1-GST / FITC-alphaIIb peptide fluorescence polarization; series mostly up to 114 µM; activity change, negative = inhibition: at the top concentration.
Method in brief: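 Fluorescence polarization competition: CIB1-GST (1 uM final) preincubated with compound 15 min at room temperature, then FITC-labeled alphaIIb peptide (100 nM final) added for another 15 min. Polarization read at Ex 480/Em 540.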
% is scaled to controls: 0 for no effect and ±100 for the full control effect.

Sequence of Calcium and integrin-binding protein 1 (Homo sapiens) (Q99828 whole entry, looked up): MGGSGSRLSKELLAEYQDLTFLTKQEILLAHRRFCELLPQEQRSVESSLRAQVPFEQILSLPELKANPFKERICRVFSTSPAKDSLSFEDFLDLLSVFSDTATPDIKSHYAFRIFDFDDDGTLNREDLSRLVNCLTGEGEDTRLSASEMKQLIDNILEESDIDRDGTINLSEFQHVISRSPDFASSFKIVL

Row | SMILES | activity change, negative = inhibition
1 | Cc1cnc(-c2ccccc2C(C)C)nc1NCC1CCN(C)CC1 | 2.08%
2 | O=S(=O)(Nc1cnc2ccccc2c1)c1ccc(NCc2ccc(Br)cc2O)cc1 | 5.68%
3 | Oc1cc(Nc2ccncc2)cc2cccnc12 | -17.6%
4 | Cc1ccc(OCCCn2c(CCNC(=O)C3CCCCC3)nc3ccccc32)cc1 | 2.71%
5 | CC(C)(C)OC(=O)N1CCN(c2ccc(NCc3cncc(-c4ccc(C#N)cc4)c3)cc2)CC1 | -5.96%
6 | N#Cc1nc(Nc2cccc3ccccc23)nc(NC2CCCC2)n1 | 6.46%
7 | CCOC(=O)c1ccc(-n2c(C)cc(-c3nnc4n3CCCCC4)c2C)cc1 | 1.22%
8 | COc1ccnc(NC(=S)N2CCN(c3ccc4ccccc4n3)CC2)c1 | -10.9%
9 | O=S(=O)(c1ccc2c(c1)OCCO2)N1CCN(S(=O)(=O)c2c(F)cccc2F)CC1 | -4.79%
10 | Cc1cc2c(s1)c1cnn(Cc3ccccc3C)c(=O)c1n2C | 8.01%
11 | Cc1cccc(-n2cnc3cc(C(=O)N4CCN(C)CC4)ccc32)c1 | 6.77%
12 | c1coc(-c2ccc3ncnc(NCc4cccs4)c3c2)c1 | -14.8%
13 | Nc1cc(S(=O)(=O)N2CCN(S(=O)(=O)c3ccc4c(c3)OCCO4)CC2)ccn1 | 5.78%
14 | Cc1occc1-c1ccc2ncnc(NCCc3cnc[nH]3)c2c1 | 1.38%
15 | COc1ccccc1-c1nc(NCc2ccc(-c3cccnc3)cc2)c2ccccc2n1 | 4.15%
16 | O=C1CCCC2=C1C(c1cnccc1C(F)(F)F)N=C(Nc1nc3ccccc3o1)N2 (stereo not drawn) | -3.02%
17 | O=C1CCc2cc(S(=O)(=O)Nc3cccc(F)c3)ccc2N1 | 0.47%
18 | O=S(=O)(c1ccc2c(c1)OCCO2)N1CCN(S(=O)(=O)c2ccc(Cl)cc2F)CC1 | 1.96%
